Screening data (PubChem BioAssay)
Only some compounds are listed: those with a hit (about 0.28% of all), similar ones and a draw of the others.
USP2a block: inhibitors of human ubiquitin-specific protease USP2a; USP2 core, Ub-CHOP2 coupled fluorogenic reporter, 485/531; Potency, µM (titrated, usually from 38.3 µM), inactives show at the highest dose activity change, negative = inhibition, hits mostly inhibitors; 330,000 tested, 0.01% active; AID 463254;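 further: potency means the concentration at half of the fitted maximal effect; plate controls were DMSO wells for no effect and full inhibition by NEM control for full effect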
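Cell-free coupled assay: 10nM USP2 core preincubated 30min RT with compound in Tris-HCl pH 8.0/CaCl2/CHAPS buffer, then 25nM Ub-CHOP2 and 25nM reporter substrate; fluorescence (Ex 485/Em 531) read after 60min RT, normalized to NEM inhibition, concentration-response curves fitted.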
Pin1 inh: inhibitors of human Pin1; Potency, µM (top dose mostly 115 µM), inactives show at the highest dose activity, negative = inhibition, actives largely listed as inhibitors; Pin1 FP peptide displacement, HiFluor488, 10 min; Q13526; 390,000 tested, 0.009% active; active means well fitted inhibition curve with a large enough effect in the polarisation, with a control signal flat, not every such curve was filed as active; inconclusive means small, poorly fitted or top-dose-only effect, or effect the other way, or a change in a side signal; inactive means no such curve, though single readings can be large or run the other way; the % refers to the polarisation; further: potency means the concentration at half of the fitted maximal effect; on the % scale 0 is the no-effect control and ±100 the full control effect
Tb PFK inh-1: blocks T. brucei phosphofructokinase. T. brucei PFK, ADP-Glo luminescence. Potency, µM (titrated, usually from 57.5 µM), for inactives: at the highest dose activity, negative = inhibition, actives largely listed as inhibitors. 330,000 tested, 0.17% active. AID 485367. O15648;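 further: potency means the concentration at half of the fitted maximal effect; 0% = uninhibited 1x PFK enzyme wells and -100% = no-enzyme wells; nearly all actives have a fitted effect of over 60% in size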
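Activity is normalized to no-enzyme wells (full inhibition) and 1.25 nM enzyme wells (no inhibition). Reaction: 0.5 mM F6P, 0.1 mM ATP, 45 min RT, ADP-Glo luminescence; concentration-response curves fitted and classed by quality.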
Tb PGK inh: inhibitors of T. brucei phosphoglycerate kinase | PGK/GAPDH coupled, Kinase-Glo luminescence, 60 min | 380,000 tested, 0.043% active | Potency, µM (top dose mostly 57.5 µM), without a hit: at the highest dose activity change, negative = inhibition, hits mostly inhibitors; further: potency means the concentration at half of the fitted maximal effect; on the % scale 0 is the no-effect control and ±100 the full control effect; nearly all actives have a fitted effect of over 60% in size
Target sequence (P07378 whole entry, looked up): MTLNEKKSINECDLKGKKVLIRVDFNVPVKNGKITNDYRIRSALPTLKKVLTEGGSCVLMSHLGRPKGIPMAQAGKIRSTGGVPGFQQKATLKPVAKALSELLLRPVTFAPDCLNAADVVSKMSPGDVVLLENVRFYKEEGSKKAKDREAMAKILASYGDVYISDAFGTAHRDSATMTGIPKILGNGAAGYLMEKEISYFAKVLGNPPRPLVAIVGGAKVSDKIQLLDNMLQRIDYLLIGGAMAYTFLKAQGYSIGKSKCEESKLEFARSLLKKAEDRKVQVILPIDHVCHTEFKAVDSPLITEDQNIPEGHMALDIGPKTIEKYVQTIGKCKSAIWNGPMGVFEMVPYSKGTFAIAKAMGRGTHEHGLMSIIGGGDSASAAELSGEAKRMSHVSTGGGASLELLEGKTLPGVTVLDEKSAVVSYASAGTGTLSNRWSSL
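Recombinant glycosomal PGK reaction used 1,3-bisphosphoglycerate generated in-well by GAPDH (100nM final) in 100mM TEA pH 7.6, 5mM MgCl2, 0.01% Tween-20. After 60 minutes at room temperature, ATP was read by Kinase-Glo Plus luminescence end-point.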
PI4K2A block: blocks human PI4K2A kinase activity; purified PI4K2A, ADP-Glo luminescence, 1 h; hits give low values; activity change, negative = inhibition, % at 76.9 µM; 420,000 tested, 0.13% active; AID 1346378; in the data active means activity change below about -50%; inconclusive means mostly about -30% to -49%;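 further: -100% = wells without enzyme as full effect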
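In this quantitative HTS, ADP production by PI4K2A was quantified luminescently after 1 h at ambient temperature; 100 microM adenosine served as plate-quality control.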
TbPFK ATP: orthogonal confirmation of T. brucei phosphofructokinase inhibitors | shares compounds with Tb PFK inh-1 | Tb PFK enzyme, ATP depletion, Kinase-Glo Plus luminescence | Potency, µM (doses to about 57.5 µM), inactives show at the top dose inhibition | 1,100 tested, 47% active; calls by dose curve; further: potency means the concentration at half of the fitted maximal effect; nearly all actives have a fitted effect of over 60% in size
Tb PFK inh-2: validation of T. brucei phosphofructokinase inhibitors; shares compounds with Tb PFK inh-1; purified T. brucei PFK, ADP-Glo luminescence, 45 min; Potency, µM (doses to about 57.5 µM), without a hit: top-dose activity change, negative = inhibition, hits mostly inhibitors; 1,100 tested, 41% active;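 further: potency means the concentration at half of the fitted maximal effect; plate controls were full PFK enzyme control for no effect and no enzyme control for full effect; nearly all actives have a fitted effect of over 60% in size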
* = called active by the depositor; i = inactive; ? = inconclusive; / = no result given. Unless noted, the call rests on the fitted dose curve; in most records, active means well fitted curve in the direction sought with a large enough effect; inconclusive means small, poorly fitted or top-dose-only effect, or another doubt; inactive means no such curve, though single readings can be large; an effect the other way counts as inactive or inconclusive.

SMILES | USP2a block | Pin1 inh | Tb PFK inh-1 | Tb PGK inh | PI4K2A block | TbPFK ATP | Tb PFK inh-2
CCOC(=O)N(CC)OC(=O)Nc1ccc(Cl)cc1 | 3% | -14% | -10% | -1% | 11 | / | /
CN(C)c1ccc(C(=S)N2CCN(c3ccc([N+](=O)[O-])cc3)CC2)cc1 | 2% | 2% | 12µM* | 2% | -1 | 8.5µM* | 13µM*
CN(C)c1ccc(/C=N/NC(=O)c2ccnn2C)cc1 | 1% | -3% | ? | 9% | ? | -15% | -12%
Nc1nnc(Cc2ccccc2)s1 | 1% | -2% | -6% | -7% | 2 | / | /
Cc1ccc(-c2c[n+](Cc3cccc(Cl)c3)c3n2CCC3)cc1 | 1% | -4% | ? | -7% | -3 | ? | ?
O=C1OC(/C(=C\Nc2cc(Cl)ccc2O)[N+](=O)[O-])c2ccccc21 (stereo unspecified) | 2% | / | ? | 0% | -10 | 3% | -13%
O=C(Cc1ccc(Cl)cc1)N/N=C/c1ccccc1 | 3% | -8% | -3% | -7% | -2 | / | /
C=CCSc1nc2sc3c(c2c(=O)n1CC)CCc1ccccc1-3 | -6% | 0% | 13µM* | -8% | -1 | 6.7µM* | 11µM*
Cc1cc2c(cc1[N+](=O)[O-])NC(CNC(C)C)CC2 (stereo unspecified) | -3% | 0% | 12µM* | -2% | 4 | 27µM* | 17µM*
Cc1ccc(Cn2c(N)nc3ccccc32)cc1 | 1% | 1% | 0% | -6% | 3 | / | /
Cc1ccc(C(=O)NCC(=O)OCC(=O)Nc2ccc3[nH]c(=O)[nH]c3c2)cc1 | 2% | 1% | ? | -9% | -1 | ? | ?
CC1=C(SCc2ccccc2)C(=O)c2ccccc2C1=O | / | ? | / | i | ? | / | /
O=C(NCc1cccc(Cl)c1)c1cc(COc2ccc3ncccc3c2)on1 | 2% | 24% | 15µM* | 7% | 3 | 12µM* | 13µM*
O=C(Nc1ccc2c(c1)C(=O)NC2=O)c1ccccc1Cl | 3% | -2% | ? | -8% | -1 | 12µM* | 13µM*
O=C(O)c1ccc(N=Nc2c(O)[nH]c3cc(Cl)ccc23)cc1 | -8% | 65% | ? | 0% | -2 | -25% | ?
COc1ccc(NS(=O)(=O)c2ccccc2)cc1NS(=O)(=O)c1ccccc1 | / | -9% | / | / | / | / | /
Cc1cc(=O)[nH]c(Nc2ccc(Cl)cc2)n1 | 4% | -6% | 21µM* | -8% | 3 | 8.5µM* | 19µM*
O=C(NCCc1ccccc1)c1ccc2nc(-c3ccco3)c(-c3ccco3)nc2c1 | ? | ? | ? | -8% | -24 | ? | ?
COc1cc(OC)cc(C(=O)OCC(=O)NCc2ccco2)c1 | 0% | ? | 15µM* | -15% | -10 | ? | ?
C[N+]1=C(/C=C/Nc2ccccc2Cl)C(C)(C)c2ccccc21 | 6% | ? | 0% | i | -6 | / | /
O=C(COC(=O)c1ccccc1Cl)Nc1ccc2[nH]c(=O)[nH]c2c1 | 0% | -2% | -25% | -3% | -1 | / | /
O=C(O)c1cccc(-n2cccc2/C=N/O)c1 | 0% | ? | 21µM* | ? | -3 | ? | ?
O=c1c2c([N+](=O)[O-])cc([N+](=O)[O-])cc2sn1Cc1ccccc1 | 2% | 1% | 2.7µM* | -5% | -7 | ? | 21µM*
O=c1[nH]c(=O)n([C@H]2CCCO2)cc1F | / | / | / | / | 2 | / | /
